# Measured values taken from ChEMBL document CHEMBL3988442, “University of Dundee, Small-Polar-MMV Screening Library” (2021).
# For some of these results: Entries with a potency or affinity are not part of this list.
# Experiments:
# Set-up in all cases: scale not given: direction of the effect not stated beside the values
# [1] = target: Protein translocase subunit SecA (Escherichia coli (strain K12)) (UniProt P10408); assay: Assay to Identify E. coli SecA ATPase Inhibitors; format: functional; settings: 30 µM
# [2] = target: T1, Ubiquitin-activating enzyme e1, putative (Leishmania donovani (strain BPK282A1)) (UniProt E9BSI1); assay: Leishmania donovani Ubiquitin Activating Enzyme (LdE1); format: functional; settings: 30 µM
# T1 sequence (whole entry): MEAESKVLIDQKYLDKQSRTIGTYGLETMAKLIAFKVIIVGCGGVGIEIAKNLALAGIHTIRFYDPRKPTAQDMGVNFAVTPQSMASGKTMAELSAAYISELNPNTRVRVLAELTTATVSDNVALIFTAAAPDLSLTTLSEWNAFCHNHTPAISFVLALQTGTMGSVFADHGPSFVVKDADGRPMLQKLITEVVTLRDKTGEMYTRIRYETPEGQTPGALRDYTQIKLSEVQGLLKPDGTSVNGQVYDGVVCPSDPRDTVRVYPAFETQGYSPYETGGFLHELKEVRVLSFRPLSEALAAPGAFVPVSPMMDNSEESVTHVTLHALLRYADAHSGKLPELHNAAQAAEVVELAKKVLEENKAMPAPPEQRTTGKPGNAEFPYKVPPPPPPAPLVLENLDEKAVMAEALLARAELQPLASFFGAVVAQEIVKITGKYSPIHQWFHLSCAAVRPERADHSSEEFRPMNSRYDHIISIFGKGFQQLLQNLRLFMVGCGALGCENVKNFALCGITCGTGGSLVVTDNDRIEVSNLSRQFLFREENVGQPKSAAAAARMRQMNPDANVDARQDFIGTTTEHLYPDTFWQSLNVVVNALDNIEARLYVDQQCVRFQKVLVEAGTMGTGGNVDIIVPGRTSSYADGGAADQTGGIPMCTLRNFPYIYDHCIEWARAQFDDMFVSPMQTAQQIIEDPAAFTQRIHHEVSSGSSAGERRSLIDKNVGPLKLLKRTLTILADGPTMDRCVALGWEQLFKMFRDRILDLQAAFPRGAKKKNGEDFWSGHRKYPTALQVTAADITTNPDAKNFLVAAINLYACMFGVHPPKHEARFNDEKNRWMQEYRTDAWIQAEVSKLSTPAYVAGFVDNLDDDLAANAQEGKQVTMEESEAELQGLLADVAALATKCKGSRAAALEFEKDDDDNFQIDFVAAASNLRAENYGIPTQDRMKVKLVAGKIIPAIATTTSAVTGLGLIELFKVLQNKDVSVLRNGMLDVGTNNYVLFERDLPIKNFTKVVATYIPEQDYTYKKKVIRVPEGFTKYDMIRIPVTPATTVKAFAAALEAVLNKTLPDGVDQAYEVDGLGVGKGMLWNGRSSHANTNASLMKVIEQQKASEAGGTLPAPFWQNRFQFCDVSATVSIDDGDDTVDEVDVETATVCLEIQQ
# [3] = target: T2, Aspartate--tRNA(Asp/Asn) ligase (Mycobacterium tuberculosis (strain ATCC 25618 / H37Rv)) (UniProt P9WFW3); assay: Assay for Asp RNA synthetase-1 from Mycobacterium tuberculosis; format: functional; settings: 30 µM; note: in the data most compounds retested in dose-response had high values
# T2 sequence (whole entry): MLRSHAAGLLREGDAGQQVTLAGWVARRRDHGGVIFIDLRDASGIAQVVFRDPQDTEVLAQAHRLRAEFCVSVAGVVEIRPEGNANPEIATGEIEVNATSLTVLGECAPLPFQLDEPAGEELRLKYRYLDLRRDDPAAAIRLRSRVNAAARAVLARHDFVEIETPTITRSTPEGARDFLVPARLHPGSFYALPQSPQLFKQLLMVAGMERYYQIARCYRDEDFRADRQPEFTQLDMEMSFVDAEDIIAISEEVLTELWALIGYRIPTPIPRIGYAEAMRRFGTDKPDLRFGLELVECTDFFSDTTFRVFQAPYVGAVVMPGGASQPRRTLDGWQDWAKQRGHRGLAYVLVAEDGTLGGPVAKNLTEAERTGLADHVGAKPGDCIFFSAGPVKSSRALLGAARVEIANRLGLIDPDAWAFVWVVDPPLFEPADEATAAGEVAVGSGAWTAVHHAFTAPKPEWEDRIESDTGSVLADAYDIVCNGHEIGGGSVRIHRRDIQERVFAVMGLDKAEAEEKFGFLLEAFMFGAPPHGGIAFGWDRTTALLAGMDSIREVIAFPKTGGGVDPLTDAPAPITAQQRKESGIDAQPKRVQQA
# [4] = target: Sialic acid-binding Ig-like lectin 9 (Homo sapiens) (UniProt Q9Y336); assay: Hs-Siglec9 ALPHAscreen SOP 20170721; settings: 10 µM
# Trypanosoma cruzi = assay: Trypanosoma cruzi phosphomannomutase and mannose-1-phosphate guanylyltransferase assay; format: functional; settings: 10 µM
# [5] = target: T3, Arginase-2, mitochondrial (Homo sapiens) (UniProt P78540); assay: in vitro enzyme assay to detect the production of urea directly proportional to the activity of Arginase II; format: functional; settings: 33.3 µM; note: in the data most compounds retested in dose-response had high values
# T3 sequence (whole entry): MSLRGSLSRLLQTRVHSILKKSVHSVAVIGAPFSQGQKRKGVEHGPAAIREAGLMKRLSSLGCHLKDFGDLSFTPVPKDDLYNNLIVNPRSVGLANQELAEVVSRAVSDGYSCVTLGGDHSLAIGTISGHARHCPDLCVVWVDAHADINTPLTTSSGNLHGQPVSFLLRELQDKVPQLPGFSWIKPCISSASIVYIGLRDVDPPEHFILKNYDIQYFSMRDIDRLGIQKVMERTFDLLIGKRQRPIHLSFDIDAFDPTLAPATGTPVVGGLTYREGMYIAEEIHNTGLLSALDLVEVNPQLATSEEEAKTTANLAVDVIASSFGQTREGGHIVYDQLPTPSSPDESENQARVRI
# [6] = target: T4, Proteasome subunit beta (Trypanosoma cruzi) (UniProt O96673); assay: Trypanosoma cruzi proteasome chymotrypsin-like activity (TcProtChymo) assay.; note: in the data most compounds retested in dose-response had high values; format: functional; settings: 9.37 µM
# T4 sequence (whole entry): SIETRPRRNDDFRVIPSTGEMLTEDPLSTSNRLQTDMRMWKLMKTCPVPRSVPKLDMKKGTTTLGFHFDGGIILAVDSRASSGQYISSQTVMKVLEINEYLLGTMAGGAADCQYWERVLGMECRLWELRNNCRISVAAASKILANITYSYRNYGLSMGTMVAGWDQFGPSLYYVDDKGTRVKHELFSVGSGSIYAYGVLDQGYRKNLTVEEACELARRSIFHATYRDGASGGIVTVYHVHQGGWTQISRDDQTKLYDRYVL
# Homo sapiens = species: Homo sapiens; assay: To identify inhibition of the IFN signalling (Jak-Stat) pathway via expression of an eGFP reporter gene under the control of an IFN-stimulated response element (ISRE) containing MxA promoter.; format: functional; settings: 30 µM
# [7] = target: Shiga toxin 2 (Escherichia coli O157:H7) (UniProt P09385+P09386); assay: E. coli 0.157:H7 Shiga Toxin SOP - stx2 screening assay; format: functional; settings: 30 µM
# [8] = target: T5, Tyrosyl-tRNA synthetase, putative (Trypanosoma cruzi (strain CL Brener)) (UniProt Q4DSP6); assay: Trypanosoma cruzi tyrosyl tRNA synthetase (TcYRS) _High Tyrosine SOP; format: functional; settings: 30 µM; note: in the data most compounds retested in dose-response had high values
# T5 sequence (whole entry): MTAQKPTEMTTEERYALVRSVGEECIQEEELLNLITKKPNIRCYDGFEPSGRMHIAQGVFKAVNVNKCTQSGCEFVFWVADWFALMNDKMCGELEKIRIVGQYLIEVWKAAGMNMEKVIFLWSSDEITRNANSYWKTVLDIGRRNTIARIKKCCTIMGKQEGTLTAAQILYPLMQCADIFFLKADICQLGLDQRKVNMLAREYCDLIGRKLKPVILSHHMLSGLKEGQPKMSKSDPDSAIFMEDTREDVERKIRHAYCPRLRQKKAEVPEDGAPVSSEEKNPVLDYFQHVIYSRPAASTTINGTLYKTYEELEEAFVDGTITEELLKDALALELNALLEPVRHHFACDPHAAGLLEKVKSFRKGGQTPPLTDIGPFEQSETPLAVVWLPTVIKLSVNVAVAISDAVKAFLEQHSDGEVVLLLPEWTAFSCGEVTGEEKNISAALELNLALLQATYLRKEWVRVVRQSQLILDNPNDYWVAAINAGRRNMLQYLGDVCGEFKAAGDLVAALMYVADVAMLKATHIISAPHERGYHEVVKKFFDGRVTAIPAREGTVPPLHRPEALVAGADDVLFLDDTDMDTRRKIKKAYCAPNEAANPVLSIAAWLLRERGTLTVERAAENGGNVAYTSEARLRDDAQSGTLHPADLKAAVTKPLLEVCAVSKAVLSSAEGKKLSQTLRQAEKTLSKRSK
# [9] = target: T5, Tyrosyl-tRNA synthetase, putative (Trypanosoma cruzi (strain CL Brener)); assay: Trypanosoma cruzi tyrosyl tRNA synthetase (TcYRS) SOP; format: functional; settings: 30 µM
# [10] = target: Chromo domain-containing protein 1 (Saccharomyces cerevisiae (strain ATCC 204508 / S288c) (Baker's yeast)) (UniProt P32657); assay: ScCHD-1 Enzyme Inhibition Assay; format: functional; settings: 30 µM; note: in the data most compounds retested in dose-response had high values
# Chain of Chromo domain-containing protein 1 (Saccharomyces cerevisiae (strain ATCC 204508 / S288c) (Baker's yeast)) (P32657 whole entry, the tested form may be a part): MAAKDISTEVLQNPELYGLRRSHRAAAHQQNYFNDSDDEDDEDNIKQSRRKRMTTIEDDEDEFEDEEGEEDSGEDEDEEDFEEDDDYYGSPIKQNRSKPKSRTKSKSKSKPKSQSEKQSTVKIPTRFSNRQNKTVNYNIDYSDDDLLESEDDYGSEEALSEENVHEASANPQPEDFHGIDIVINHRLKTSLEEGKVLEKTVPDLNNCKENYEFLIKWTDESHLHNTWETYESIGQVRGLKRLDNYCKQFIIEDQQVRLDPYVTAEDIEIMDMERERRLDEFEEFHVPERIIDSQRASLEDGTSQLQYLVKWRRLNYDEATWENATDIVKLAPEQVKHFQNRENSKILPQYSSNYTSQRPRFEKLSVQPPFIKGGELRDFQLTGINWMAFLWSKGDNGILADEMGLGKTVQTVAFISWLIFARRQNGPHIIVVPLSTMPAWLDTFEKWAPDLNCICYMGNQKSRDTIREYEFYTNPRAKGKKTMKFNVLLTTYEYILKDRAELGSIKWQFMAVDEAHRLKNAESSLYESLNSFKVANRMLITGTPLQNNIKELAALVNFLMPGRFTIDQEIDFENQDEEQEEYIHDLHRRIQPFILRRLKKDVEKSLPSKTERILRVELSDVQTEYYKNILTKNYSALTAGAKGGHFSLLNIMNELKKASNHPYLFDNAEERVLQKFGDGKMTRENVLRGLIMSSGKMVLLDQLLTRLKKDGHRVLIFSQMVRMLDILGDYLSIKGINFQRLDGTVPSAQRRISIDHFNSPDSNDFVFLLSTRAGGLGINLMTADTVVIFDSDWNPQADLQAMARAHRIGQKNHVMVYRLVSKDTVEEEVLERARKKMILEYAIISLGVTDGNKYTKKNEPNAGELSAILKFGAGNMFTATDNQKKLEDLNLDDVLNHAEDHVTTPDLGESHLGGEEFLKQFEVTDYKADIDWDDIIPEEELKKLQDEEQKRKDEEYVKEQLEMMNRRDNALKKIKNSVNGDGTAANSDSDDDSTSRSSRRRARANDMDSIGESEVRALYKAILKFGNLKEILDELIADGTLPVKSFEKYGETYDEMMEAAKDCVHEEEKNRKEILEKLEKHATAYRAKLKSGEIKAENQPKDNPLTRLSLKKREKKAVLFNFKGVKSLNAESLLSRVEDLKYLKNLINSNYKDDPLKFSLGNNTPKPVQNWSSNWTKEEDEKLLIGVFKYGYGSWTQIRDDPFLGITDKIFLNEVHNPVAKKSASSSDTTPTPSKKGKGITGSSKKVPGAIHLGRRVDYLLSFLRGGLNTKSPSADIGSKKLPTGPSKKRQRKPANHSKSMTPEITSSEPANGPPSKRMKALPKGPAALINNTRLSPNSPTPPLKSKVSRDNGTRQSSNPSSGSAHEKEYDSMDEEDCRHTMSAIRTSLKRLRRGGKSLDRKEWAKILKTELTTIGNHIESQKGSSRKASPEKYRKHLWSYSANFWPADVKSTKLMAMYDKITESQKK
# Chain of Protein translocase subunit SecA (Escherichia coli (strain K12)) (P10408 whole entry): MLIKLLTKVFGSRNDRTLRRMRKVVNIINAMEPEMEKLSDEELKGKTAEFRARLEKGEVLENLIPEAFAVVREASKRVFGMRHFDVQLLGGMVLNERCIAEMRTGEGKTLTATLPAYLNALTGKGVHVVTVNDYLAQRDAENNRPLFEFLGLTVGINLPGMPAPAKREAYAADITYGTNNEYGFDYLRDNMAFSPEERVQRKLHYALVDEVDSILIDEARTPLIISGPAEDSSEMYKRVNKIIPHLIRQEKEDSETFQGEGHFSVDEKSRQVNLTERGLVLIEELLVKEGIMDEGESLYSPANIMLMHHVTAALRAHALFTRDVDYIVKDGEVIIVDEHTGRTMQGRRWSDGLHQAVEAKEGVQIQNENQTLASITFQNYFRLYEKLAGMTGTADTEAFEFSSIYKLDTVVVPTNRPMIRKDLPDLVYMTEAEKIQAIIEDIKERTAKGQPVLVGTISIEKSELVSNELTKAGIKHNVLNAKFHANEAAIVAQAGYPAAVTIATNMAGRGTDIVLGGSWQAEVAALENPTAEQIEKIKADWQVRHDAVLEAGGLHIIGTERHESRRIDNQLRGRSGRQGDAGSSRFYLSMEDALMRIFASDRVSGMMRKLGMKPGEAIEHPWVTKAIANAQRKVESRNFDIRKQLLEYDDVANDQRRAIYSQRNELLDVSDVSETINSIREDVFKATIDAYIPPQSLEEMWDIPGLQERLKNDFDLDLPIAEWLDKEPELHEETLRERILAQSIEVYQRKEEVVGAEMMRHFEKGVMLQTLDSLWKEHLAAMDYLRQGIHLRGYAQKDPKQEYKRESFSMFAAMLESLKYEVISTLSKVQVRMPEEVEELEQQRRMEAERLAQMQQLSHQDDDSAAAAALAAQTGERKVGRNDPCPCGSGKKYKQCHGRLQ
# Chain of Sialic acid-binding Ig-like lectin 9 (Homo sapiens) (Q9Y336 whole entry): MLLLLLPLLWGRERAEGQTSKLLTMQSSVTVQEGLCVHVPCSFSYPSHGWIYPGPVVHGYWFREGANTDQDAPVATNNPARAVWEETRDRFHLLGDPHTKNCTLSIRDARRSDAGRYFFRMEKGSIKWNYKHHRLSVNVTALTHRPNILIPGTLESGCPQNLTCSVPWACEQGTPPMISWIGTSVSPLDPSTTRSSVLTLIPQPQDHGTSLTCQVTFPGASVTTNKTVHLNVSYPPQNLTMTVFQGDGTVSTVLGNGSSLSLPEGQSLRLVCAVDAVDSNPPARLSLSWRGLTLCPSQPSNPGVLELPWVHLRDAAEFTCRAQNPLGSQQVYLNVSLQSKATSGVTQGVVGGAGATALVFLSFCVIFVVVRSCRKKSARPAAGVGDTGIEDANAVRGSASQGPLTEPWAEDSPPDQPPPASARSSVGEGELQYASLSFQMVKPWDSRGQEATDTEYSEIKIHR
structure (smiles),measurement,setting,value
Cc1cccc(CN2C(=O)C[C@H]3[C@@H]2CCN3Cc2ccccn2)n1,Percent Effect,[1],0.959%
same,Percent Effect,[2],22.1%
same,Percent Effect,[3],3.98%
same,Percent Effect,[4],-1.08%
same,Percent Effect,Trypanosoma cruzi,-1.13%
same,Percent Effect,[5],-1.83%
same,Percent Effect,[6],12.8%
same,Percent Effect,Homo sapiens,-7.67%
same,Percent Effect,[7],-19.3%
same,Percent Effect,[8],-0.966%
same,Percent Effect,[9],20%
same,Percent Effect,[10],-6.04%
CC(C)(C)n1cc(C(=O)NCCCn2ccnc2)c2cccnc21,Percent Effect,[1],3.93%
same,Percent Effect,[2],17.3%
same,Percent Effect,[3],6.13%
same,Percent Effect,[4],-8.62%
same,Percent Effect,Trypanosoma cruzi,4.73%
same,Percent Effect,[5],1.77%
same,Percent Effect,[6],19.1%
same,Percent Effect,Homo sapiens,29.9%
same,Percent Effect,[7],-3.75%
same,Percent Effect,[8],2.12%
same,Percent Effect,[9],15%
same,Percent Effect,[10],-24.1%
COc1ccc(C(=O)C2CCCN(Cc3ccc(C)o3)C2)c(OC)c1 (configuration not stated),Percent Effect,[1],-3.9%
same,Percent Effect,[2],-5.41%
same,Percent Effect,[3],-4.91%
same,Percent Effect,[4],3.98%
same,Percent Effect,Trypanosoma cruzi,-2.04%
same,Percent Effect,[5],1.75%
same,Percent Effect,[6],7.71%
same,Percent Effect,Homo sapiens,-5.12%
same,Percent Effect,[7],-2.98%
same,Percent Effect,[8],1.6%
same,Percent Effect,[9],7.32%
same,Percent Effect,[10],2.92%
O=C(Cn1ccc2c(Cl)cccc21)N1CCC2(CC1)OCCO2,Percent Effect,[1],-2.33%
same,Percent Effect,[2],10.8%
same,Percent Effect,[3],0.188%
same,Percent Effect,[4],5.66%
same,Percent Effect,Trypanosoma cruzi,1.46%
same,Percent Effect,[5],49.3%
same,Percent Effect,[6],11.8%
same,Percent Effect,Homo sapiens,12.8%
same,Percent Effect,[7],1.14%
same,Percent Effect,[8],4.79%
same,Percent Effect,[9],19.5%
same,Percent Effect,[10],-2.23%
Cc1noc(C)c1CN1CCCC2(CCN(C(=O)NC3CC3)C2)C1 (configuration not stated),Percent Effect,[1],-2.63%
same,Percent Effect,[2],22.1%
same,Percent Effect,[3],0.865%
same,Percent Effect,[4],-1.1%
same,Percent Effect,Trypanosoma cruzi,-3.94%
same,Percent Effect,[5],5.94%
same,Percent Effect,[6],17.2%
same,Percent Effect,Homo sapiens,16.8%
same,Percent Effect,[7],-1.92%
same,Percent Effect,[8],13.5%
same,Percent Effect,[9],15%
same,Percent Effect,[10],-10.3%
COCC1CC2(CCN(Cc3ccccn3)CC2)CN1C(C)C (configuration not stated),Percent Effect,[1],-6.44%
same,Percent Effect,[2],6.49%
same,Percent Effect,[3],4.1%
same,Percent Effect,[4],6.75%
same,Percent Effect,Trypanosoma cruzi,7.11%
same,Percent Effect,[5],-8.1%
same,Percent Effect,[6],7.5%
same,Percent Effect,Homo sapiens,2.62%
same,Percent Effect,[7],-1.31%
same,Percent Effect,[8],3.68%
same,Percent Effect,[9],12.8%
same,Percent Effect,[10],2.02%
COCCN1C[C@@H]2CN(Cc3cccc(C)n3)C[C@@H]2C1=O,Percent Effect,[1],-2.33%
same,Percent Effect,[2],-1.3%
same,Percent Effect,[3],1.39%
same,Percent Effect,[4],0.23%
same,Percent Effect,Trypanosoma cruzi,-24.2%
same,Percent Effect,[5],2.28%
same,Percent Effect,[6],16.1%
same,Percent Effect,Homo sapiens,1.2%
same,Percent Effect,[7],-2.04%
same,Percent Effect,[8],7.73%
same,Percent Effect,[9],12.5%
same,Percent Effect,[10],-8.2%
c1cc(CNCc2ccc3c(c2)CCO3)cc(N2CCOCC2)n1,Percent Effect,[3],-4.98%
same,Percent Effect,[7],-32.6%
COc1cccc(CN2CCCCCC2c2cccs2)c1O (configuration not stated),Percent Effect,[3],0.335%
same,Percent Effect,[7],-75.8%
Cn1cc(CN2CCn3cc(CNC(=O)C4CCC4)nc3C2)cn1,Percent Effect,[3],1.34%
same,Percent Effect,[7],-6.29%
Cc1cc(CN2CCN(C(=O)CCc3cccc(F)c3F)CC2)on1,Percent Effect,[3],-2.44%
same,Percent Effect,[7],-2.21%
COCCNC(=O)c1sc(Nc2ccc(Cl)cn2)nc1C,Percent Effect,[3],-1.92%
same,Percent Effect,[7],-31.4%
CCC(NC(=O)C1CCN(S(C)(=O)=O)CC1)c1ccc(OC)c(C)c1 (configuration not stated),Percent Effect,[3],-5.17%
same,Percent Effect,[7],-11.6%
Cc1ccc([C@@H]2CN(C(=O)c3ccc[nH]3)C[C@H]2NC(=O)C2CC2)cc1,Percent Effect,[3],-1.93%
same,Percent Effect,[7],3.8%
O=C(CCc1nccs1)N1CCN(c2ncccn2)CC1,Percent Effect,[3],-0.577%
same,Percent Effect,[7],11.5%
CCN(CC1CCCO1)C(=O)Nc1ccc(F)cc1OC (configuration not stated),Percent Effect,[3],-2.28%
same,Percent Effect,[7],-7.53%
Cc1cnc(NC(=O)c2ccc(-n3ncc(C#N)c3N)cc2)s1,Percent Effect,[3],0%
same,Percent Effect,[7],-13.3%
Cc1nn(C)c(C)c1-c1cncc(C2CCN(S(C)(=O)=O)CC2)n1,Percent Effect,[3],-2.63%
same,Percent Effect,[7],-8.32%
COc1ccccc1C(=O)N1CCCC1Cn1cc(C)cn1 (configuration not stated),Percent Effect,[3],3.31%
same,Percent Effect,[7],26.5%
NC[C@H]1CC[C@H](C(NC(=O)c2cccc(F)c2)c2ccccn2)CC1 (some centres not stated),Percent Effect,[3],-0.28%
same,Percent Effect,[7],-71.9%
O=C(CCNC(=O)c1ccoc1)Nc1c(F)cccc1F,Percent Effect,[3],4.76%
same,Percent Effect,[7],-4.74%
